The record followed here is article PMC11995724, “Antibiotic target discovery by integrated phenotypic and activity-based profiling of electrophilic fragments” (Cell chemical biology, 2025).

The campaign covered roughly 3,200 compounds. About 110 (3.4%) showed an effect of 50% or more. The entries come from a sample that favours strong results as a whole.

The assay has as its system T1, V. cholerae SAD30.
T1 construct: SAD30
Details: species or system S. aureus MSSA476 (TSB) or V. cholerae SAD30 (LB); 384-well bacterial growth screen at 25 uM, OD600 relative to DMSO control. The following applies: relative growth, OD600, LB; 25 µM; inhibitor.
On to `N#CC(=Cc1ccc(-c2ccccc2Cl)o1)C(=O)N1CCCCC1` [8-F20, 3-[5-(2-chlorophenyl)furan-2-yl]-2-(piperidine-1-carbonyl)prop-2-enenitrile], for which the “% of control remaining” value was 64.378%. As for `CN(C)CCN1C(=O)C=CC1=O` [10-G11, 1-[2-(dimethylamino)ethyl]-2,5-dihydro-1H-pyrrole-2,5-dione], the “% of control remaining” value stood at 99.9026%. Turning to `Cc1cc(C=C(C#N)C(N)=O)c(C)n1-c1cccc2ccccc12` [9-I12, 2-cyano-3-[2,5-dimethyl-1-(naphthalen-1-yl)-1H-pyrrol-3-yl]prop-2-enamide], the “% of control remaining” value is listed as 52.4133%. With `O=C(CCl)c1ccc(NC(=O)c2ccccc2)cc1` [10-B06, N-[4-(2-chloroacetyl)phenyl]benzamide], the “% of control remaining” value was found to be 21.5079%. As for `N#CC(=Cc1ccc([N+](=O)[O-])o1)C(=O)NCc1ccco1` [8-I17, 2-cyano-N-[(furan-2-yl)methyl]-3-(5-nitrofuran-2-yl)prop-2-enamide], the “% of control remaining” value turned out to be -0.06798%. As for `NS(=O)(=O)c1cccc2cc(NC(=O)CCl)ccc12` [5-K16, 2-chloro-N-(5-sulfamoylnaphthalen-2-yl)acetamide], the “% of control remaining” value came to 109.11%. As for `CSc1ccccc1NC(=O)CN(C)C(=O)CCl` [4-L03, 2-chloro-N-methyl-N-({[2-(methylsulfanyl)phenyl]carbamoyl}methyl)acetamide], the figure is 116.282%; as for `N#CC(=Cc1ccccc1Cl)C(=O)Nc1ccc2c(c1)OCCO2` [8-F03, 3-(2-chlorophenyl)-2-cyano-N-(2,3-dihydro-1,4-benzodioxin-6-yl)prop-2-enamide], 94.4256%. In the case of `CC(Cl)C(=O)N1N=C(c2ccc(Cl)cc2)CC1c1ccco1` (stereo not drawn) [5-H18, 2-chloro-1-[3-(4-chlorophenyl)-5-(furan-2-yl)-4,5-dihydro-1H-pyrazol-1-yl]propan-1-one], the “% of control remaining” value is recorded as 49.4273%. As for `C=CC(=O)N1CCC(C(=O)N2Cc3ccc([N+](=O)[O-])cc3C2)CC1` [2-F04, 1-[4-(5-nitro-2,3-dihydro-1H-isoindole-2-carbonyl)piperidin-1-yl]prop-2-en-1-one], the figure is 98.2245%; as for `O=C(CCl)NCCOc1cccc(F)c1` [6-G03, 2-chloro-N-[2-(3-fluorophenoxy)ethyl]acetamide], 108.75%.

On to `C=CC(=O)Nc1cc(C)nn1-c1ccccc1F` [2-C15, N-[1-(2-fluorophenyl)-3-methyl-1H-pyrazol-5-yl]prop-2-enamide], for which the “% of control remaining” value is given as 95.1365%.

For the compound `COC(=O)c1ccccc1NC(=O)CCl` [5-B12, methyl 2-(2-chloroacetamido)benzoate], the “% of control remaining” value worked out at 89.6081%.
